Screening results (PubChem)
Lassa entry inh – qHTS for Inhibitors of binding or entry into cells for Lassa Virus; Lassa virus pseudotype entry inhibition, cell reporter; Potency, µM (top dose mostly 37.9 µM), inactives show top-dose activity change, negative = inhibition, hits mostly inhibitors; 300,000 tested, 1.2% active; calls by dose curve; tested in HEK293 cells; also: potency is read from the fitted curve at half-maximal effect; % is scaled to controls: 0 for no effect and ±100 for the full control effect; nearly all actives have a fitted effect of over 50% in size
FMDV inh – High Throughput Screening for Foot and Mouth Disease Virus Antivirals; FMDV antiviral cell-based qHTS; Potency, µM (top dose mostly 57.9 µM), for the others: at the top dose activity change, negative = inhibition, actives largely listed as inhibitors; 410,000 tested, 1.2% active; calls by dose curve; tested in HEK293T cells; also: read-out not given here; potency is read from the fitted curve at half-maximal effect; % is scaled to controls: 0 for no effect and ±100 for the full control effect; nearly all actives have a fitted effect of over 45% in size
HCV inhibitor – qHTS Assay for Inhibitors of Hepatitis C Virus (HCV); 340,000 tested, 3.4% active; Huh7.5.1 HCVcc-Cre infection, luciferase reporter, 44 h; Potency, µM (series often up to 41.8 µM), without a hit: at the top dose activity change, negative = inhibition, most hits filed as inhibitors; also: potency is read from the fitted curve at half-maximal effect; % is scaled to controls: 0 for no effect and ±100 for the full control effect
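Compounds are dispensed onto cells plated 4 h earlier at 1,000 per well, with HCVcc-Cre virus (about 0.5 moi) added next. Following 44 h of culture, luminescent signal is measured for 15 sec after 15 min with substrate at room temperature.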
MARV entry inh – qHTS for inhibitors of binding or entry into cells for Marburg Virus; Marburg virus pseudotyped entry inhibition, cell reporter; Potency, µM (top dose mostly 37.8 µM), for the others: at the top dose activity change, negative = inhibition, most hits filed as inhibitors; 300,000 tested, 1.8% active; calls by dose curve; tested in HEK293 cells; also: potency is read from the fitted curve at half-maximal effect; % is scaled to controls: 0 for no effect and ±100 for the full control effect
HCMV antiviral – qHTS Assay for inhibitors of the human cytomegalovirus (HCMV) | HFF cells, HCMV-luciferase reporter, 72 h; active compounds read low | activity change, negative = inhibition, % at 57.5 µM | 410,000 tested, 4.5% active | AID 1259415, 2018; in the data active = activity change below about -60%; inconclusive = no clear call, values can overlap the other calls; inactive = above about -39%; also: % is scaled to controls: 0 for no effect and ±100 for the full control effect
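Cell-based, HFFs, 1000 cells/well, 16 h 37C; cpds in DMSO + HCMV-luc, MOI 1 PFU/cell; 72 h 37C; OneGlo luminescence after 5 min RT; norm. to buffer vs Salinomycin 10uM.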
SARS PLpro yeast – qHTS of Yeast-based Assay for SARS-CoV PLP; S. cerevisiae expressing SARS-CoV PLpro, growth rescue; Potency, µM (doses to about 32.9 µM), inactives show top-dose activity, positive = growth rescue, most hits filed as activators; 330,000 tested, 0.19% active; calls by dose curve; also: potency is read from the fitted curve at half-maximal effect; 0% is about no effect; nearly all actives have a fitted effect of over 55% in size
HCV inh confirm – qHTS Assay for Inhibitors of Hepatitis C Virus (HCV): Confirmation Assay for Cherry-picked Compounds | shares compounds with HCV inhibitor | HCVcc-Cre infectious virus cell assay, luciferase, inhibition | Potency, µM (highest dose often 41.8 µM), for the others: at the top dose activity, negative = inhibition, hits mostly inhibitors | 640 tested, 78% active | AID 720575, 2013; also: potency is read from the fitted curve at half-maximal effect; nearly all actives have a fitted effect of over 80% in size
HCV host tox – qHTS Assay for Inhibitors of Hepatitis C Virus (HCV): Cytotoxicity Counterscreen for Cherry-picked Compounds. Potency, µM (titrated, usually from 41.8 µM), for inactives: top-dose activity change, negative = cytotoxicity, most hits filed as inhibitors. 640 tested, 22% active. HCV host cell line cytotoxicity counterscreen. shares compounds with HCV inhibitor;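 also: potency is read from the fitted curve at half-maximal effect; 44 h compound exposure; % is scaled to controls: 0 for no effect and ±100 for the full control effect; nearly all actives have a fitted effect of over 55% in size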
Starred values were filed as active, the others as inactive; ? = inconclusive; . = no result shown; [ ] = remark or other dose. An excerpt weighted towards active compounds, which were near 8% of everything screened. Unless noted, calls follow the shape of the dose curve; as a rule, active = well fitted curve in the direction sought with a large enough effect; inconclusive = small, poorly fitted or top-dose-only effect, or another doubt; inactive = no such curve, though single readings can be large; an effect the other way counts as inactive or inconclusive.

SMILES	Lassa entry inh	FMDV inh	HCV inhibitor	MARV entry inh	HCMV antiviral	SARS PLpro yeast	HCV inh confirm	HCV host tox
O=C(NCC(c1ccco1)N1CCOCC1)c1ccc(F)c(F)c1 (centres undefined)	-5%	-8%	19%	8%[46.1 µM]	-21	2%	.	.
COc1cc(C(=O)Nc2ccc(C(C)=O)cc2)c(Br)c(OC)c1OC	?	-10%	-14%	-2%	98	14%	.	.
O=C(Nc1ncccn1)c1cccc(Cl)c1	.	15%	17%	.	29	.	.	.
COc1cc2sc(C)nc2c2sccc12	1%	-14%	2.2µM*	3%	11	3%	25µM*	43%
C=C(C(=O)O)C(CCCCCC)C(=O)O (centres undefined)	.	-14%	0.63µM*	.	-8	2%	-16%	-11%
COc1ccc(C(=O)c2ccc([N+](=O)[O-])cc2Cl)cc1	-9%	-2%	-21%	?	?	-1%	.	.
COc1ccc(N2CCN(C(=O)c3cccc(S(=O)(=O)N4CCc5ccccc54)c3)CC2)cc1	?	-6%	?	?	-8	-2%	.	.
COc1ccc(NC(=O)C2CCCCN2N)cc1OCC(C)C (centres undefined)	21%	.	?	-29%	99	-2%	?	38%
CCn1c(C)cc(C(=O)CSc2nnc(-c3ccco3)o2)c1C	.	29%	-1%	.	-9	1%	.	.
NC(=O)NC(CC(=O)Nc1cccnc1)c1cccc(Br)c1 (centres undefined)	22%	6%	14%	9%[46.1 µM]	-24	0%	.	.
CC(Oc1ccc(Cl)cc1Cl)c1nc(-c2ccc(NC(=O)c3ccncc3)cc2)no1 (centres undefined)	?	16µM*	2.8µM*	?	-101*	-16%	7µM*	11µM*
O=C(/C=C/c1ccccc1)Nc1cccc(C(=O)NCCCCc2ccccc2)c1	.	-14%	2.5µM*	.	27	.	11µM*	8%
O=S1(=O)[C@H]2C[C@H](CO)O[C@@]2(CO)CN1Cc1ccc(-c2cccc(Cl)c2)cc1	.	-34%	?	2%	5	-9%	.	.
O=C(c1ccc(Cl)cc1)C1CCCN(Cc2cccc3cccnc23)C1 (centres undefined)	?	-16%	?	?	-7	0%	.	.
Cc1ccc(C2=NCCn3c2c2ccc([N+](=O)[O-])cc2[n+]3[O-])cc1	.	45%	?	.	17	-1%	22µM*	30%
O=C(N/N=C/c1ccccn1)c1ccc(Br)o1	-13%	48%	5%	-25%	52	-11%	.	.
Cc1cc(CSc2ccc(Cl)cc2)ccc1N	1%[46.1 µM]	15%	4µM*	4%[46.1 µM]	4	.	6.3µM*	-12%
Cc1[nH]n(-c2nc(-c3ccc(Cl)cc3)cs2)c(=O)c1N=Nc1ccc(O)cc1	11µM*	7.9µM*	1.8µM*	?	-34	0%	14µM*	-99%
Cc1ccc(NCC(=O)N/N=C\c2ccc([N+](=O)[O-])o2)cc1	-29%	.	3.2µM*	?	-82*	29%	14µM*	?
COC(=O)/C=c1\s/c(=C(/C#N)C(=O)NCc2ccco2)n(-c2ccccc2)c1=O	.	.	.	-4%	.	.	.	.
C=CCNc1nc(N)c([N+](=O)[O-])c(Nc2ccccc2OC)n1	-12%[46.1 µM]	-17%	6.3µM*	-13%[46.1 µM]	5	1%	22µM*	53%
COC(=O)N[C@H](C(C(=O)OC)=C(C)NCc1ccccc1)c1ccco1	.	.	.	-24%[14.2 µM]	.	.	.	.
COc1cc(CN2C(=O)CC[C@@H]3CN(Cc4ccccn4)CC[C@@H]32)cc(OC)c1OC	.	-4%	.	.	.	.	.	.
CN(CC(=O)Nc1cccc(F)c1)C(=O)c1cccc(S(=O)(=O)N2CCN(Cc3ccccc3)CC2)c1	.	-47%	.	.	?	.	.	.
CNC(=O)c1ccc2c(c1)N=C(C)c1cc(C)ccc1S2	-17%[46.1 µM]	-9%	.	?	4	.	.	.
SMILES	Lassa entry inh	FMDV inh	HCV inhibitor	MARV entry inh	HCMV antiviral	SARS PLpro yeast	HCV inh confirm	HCV host tox
NC(=S)c1cn(C2OC(CO)C(O)C2O)c2ncnc(N)c12 (centres undefined)	.	?	0.28µM*	.	-99*	-2%	0.44µM*	0.44µM*
O=C(NC1CCCC1)C1CCN(C(=O)c2ccc(-c3ccccc3)cc2)CC1	?	0%	-9%	21%[46.1 µM]	-14	1%	.	.
O=C1OCCC1Sc1nnnn1-c1ccccc1 (centres undefined)	?	16%	9%	16%	15	3%	.	.
COc1ccc(-c2nc(-c3ccccc3OC)no2)cc1OC	20%	2%	?	28%	31	-15%	22µM*	5%
Cc1cccc(N2CCN(C(=O)c3ccc(NC(=O)c4nsc5ccccc45)cc3)CC2)c1C	8%[46.1 µM]	0%	.	.	126	.	.	.
Cc1cccc(-n2c(=O)c3c(c4cc(C)ccc4n3C)n(CC(=O)Nc3ccc(C)cc3C)c2=O)c1	18%[46.1 µM]	-8%	.	.	7	.	.	.
COc1ccc(OC)c(NC(=O)c2nnn(Cc3ccccc3C)c2N)c1	-7%	19%	7.1µM*	?	0	6%	22µM*	43%
CCOC(=O)c1ccc(NC(=S)N(CCCN2CCCC2)Cc2cccs2)cc1	.	41%	?	?	-26	4%	?	22%
O=C(O)CN1C2=NCCCN2c2ccccc21	-3%	0%	10%	3%[46.1 µM]	-24	1%	.	.
O=C(Cc1ccc(Cl)cc1Cl)Nc1ccncc1Cl	.	?	7.9µM*	.	-90*	-16%	7µM*	10µM*
O=C(Nc1cccc(NC(=O)c2ccc(-c3ccc(Br)cc3)o2)c1)c1ccco1	?	-10%	6.3µM*	?	?	-4%	7µM*	17%
OC/C=C/c1ccc(O)c(O)c1	.	-10%	.	.	.	.	.	.
